In PubChem BioAssay AID1159580 (chemical genetic matrix, 2015):
Where “and” joins values, the source holds several entries; their conditions need not be identical. Equal values may be shown once. Out of some 5,500 compounds screened, about 2,000 (36%) were called active. Inconclusive results (about 18%) are left out. Rule as the data show it: active = normalized growth mostly below about 0.91 (no sharp cut-off); inconclusive = no clear call, values can overlap the other calls; inactive = mostly above about 0.92. The list shows a part of the results.

Assay: chemical genetic growth profiling, strain panel (AID 1159580);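 also: tested at 20 µM; growth read once vehicle control cultures reached saturation at 30 °C; 1 = growth at the plate median or of vehicle wells; lower values mean less growth of the strain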
Details: S. cerevisiae deletion strains, growth OD

Measured: normalized growth

CCN(CC)CCOc1ccc(/C(=C(\Cl)c2ccccc2)c2ccccc2)cc1
0.0616 (active) and 0.946 (inactive): locus YJL095W, strain BCK1, stronger effect = lower value
0.0542 (active) and 0.924 (inactive): locus YHR030C, strain SLT2, stronger effect = lower value
inactive: locus YHR079C, strain IRE1, stronger effect = lower value 0.945 | locus YIL125W, strain kgd1, stronger effect = lower value 0.983 | locus YJR066W, strain TOR1, stronger effect = lower value 0.982
active: locus YAL013W, strain DEP1, stronger effect = lower value 0.0553 | locus YAL021C, strain ccr4, stronger effect = lower value 0.064 | locus YAL026C, strain drs2, stronger effect = lower value 0.0617 | locus YAL030W, strain snc1, stronger effect = lower value 0.076 | locus YBL061C, strain skt5, stronger effect = lower value 0.0714 | locus YBR009C, strain hhf1, stronger effect = lower value 0.0875 | locus YBR021W, strain FUR4, stronger effect = lower value 0.089 | locus YBR023C, strain chs3, stronger effect = lower value 0.0792 | locus YBR171W, strain sec66, stronger effect = lower value 0.17 | locus YBR229C, strain ROT2, stronger effect = lower value 0.0488 | locus YBR231C, strain swc5, stronger effect = lower value 0.0847 | locus YBR279W, strain paf1, stronger effect = lower value 0.265 | locus YCL011C, strain gbp2, stronger effect = lower value 0.0699 | locus YCL016C, strain dcc1, stronger effect = lower value 0.203 | locus YCL029C, strain bik1, stronger effect = lower value 0.0627 | locus YCL069W, strain vba3, stronger effect = lower value 0.11 | locus YCR088W, strain abp1, stronger effect = lower value 0.107 | locus YDL005C, strain med2, stronger effect = lower value 0.11 | locus YDL035C, strain GPR1, stronger effect = lower value 0.0517 | locus YDL040C, strain nat1, stronger effect = lower value 0.479 | locus YDL074C, strain BRE1, stronger effect = lower value 0.0809 | locus YDL101C, strain DUN1, stronger effect = lower value 0.0611 | locus YDL185W, strain tfp1, stronger effect = lower value 0.124 | locus YDL192W, strain arf1, stronger effect = lower value 0.0614 | locus YDR001C, strain nth1, stronger effect = lower value 0.216 | locus YDR069C, strain doa4, stronger effect = lower value 0.0706 | locus YDR101C, strain arx1, stronger effect = lower value 0.0624 | locus YDR137W, strain rgp1, stronger effect = lower value 1.41 [resistant] | locus YDR159W, strain sac3, stronger effect = lower value 0.105 | locus YDR162C, strain NBP2, stronger effect = lower value 0.0484 | locus YDR195W, strain ref2 0.235 | locus YDR297W, strain sur2, stronger effect = lower value 0.0942 | locus YDR318W, strain mcm21, stronger effect = lower value 0.0641 | locus YDR334W, strain swr1, stronger effect = lower value 0.0931 | locus YDR335W, strain msn5, stronger effect = lower value 0.093 | locus YDR388W, stronger effect = lower value 0.055 | locus YDR392W, strain spt3, stronger effect = lower value 0.0803 | locus YDR502C, strain sam2, stronger effect = lower value 0.0655 | locus YEL003W, strain gim4, stronger effect = lower value 0.133 | locus YEL037C, strain rad23, stronger effect = lower value 0.099 | locus YEL061C, strain CIN8 (second series), stronger effect = lower value 0.3 | locus YEL061C, strain CIN8, stronger effect = lower value 0.0516 | locus YER015W, strain faa2, stronger effect = lower value 0.143 | locus YER016W, strain bim1, stronger effect = lower value 0.218 | locus YER110C, stronger effect = lower value 0.0804 | locus YER111C, strain swi4, stronger effect = lower value 0.529 | locus YER155C, strain BEM2 (second series), stronger effect = lower value 0.851 | locus YER155C, strain BEM2, stronger effect = lower value 0.0653 | locus YER167W, strain BCK2, stronger effect = lower value 0.0512 | locus YFR010W, strain ubp6, stronger effect = lower value 0.0804 | locus YGL078C, strain dbp3, stronger effect = lower value 0.919 | locus YGL086W, strain mad1, stronger effect = lower value 0.0596 | locus YGL167C, strain pmr1, stronger effect = lower value 0.244 | locus YGL173C, strain kem1, stronger effect = lower value 0.497 | locus YGL227W, strain vid30, stronger effect = lower value 0.144 | locus YGL240W, strain doc1, stronger effect = lower value 0.228 | locus YGL248W, strain PDE1, stronger effect = lower value 0.0492 | locus YGL253W, strain hxk2, stronger effect = lower value 0.0662 | locus YGR135W, strain pre9, stronger effect = lower value 0.069 | locus YGR252W, strain gcn5, stronger effect = lower value 0.178 | locus YHR013C, strain ard1, stronger effect = lower value 0.134 | locus YHR027C, strain rpn1, stronger effect = lower value 0.109 | locus YHR079C, strain IRE1 (second series), stronger effect = lower value 0.0584 | locus YHR094C, strain hxt1, stronger effect = lower value 0.0617 | locus YHR129C, strain ARP1, stronger effect = lower value 0.0567 | locus YHR142W, strain chs7, stronger effect = lower value 0.08 | locus YHR200W, strain rpn10, stronger effect = lower value 0.0639 | locus YIL066C, strain RNR3, stronger effect = lower value 0.0508 | locus YIL073C, strain SPO22, stronger effect = lower value 0.106 | locus YIR030C, strain dcg1, stronger effect = lower value 0.0601 | locus YJL092W, strain hpr5, stronger effect = lower value 0.193 | locus YJL095W, strain BCK1 (second series), stronger effect = lower value 0.0616 | locus YJL115W, strain asf1, stronger effect = lower value 0.262 | locus YJL129C, strain trk1, stronger effect = lower value 0.158 | locus YJL134W, strain LCB3, stronger effect = lower value 0.0524 | locus YJL154C, strain vps35, stronger effect = lower value 0.095 | locus YJL164C, strain tpk1, stronger effect = lower value 0.0775 | locus YJL166W, strain qcr8, stronger effect = lower value 0.0887 | locus YJL168C, strain set2, stronger effect = lower value 0.0577 | locus YJL187C, strain SWE1 (second series), stronger effect = lower value 0.0519 | locus YJR043C, strain POL32, stronger effect = lower value 0.064
